Shown are actives, neighbours in structure and some others; about 0.56% of the full set was active somewhere.
GALK inh = galactokinase (human) inhibition; P51570; Purified GALK, Kinase-Glo residual ATP luminescence; Potency, µM (titrated, usually from 57.5 µM), without a hit: at the top dose activity change, negative = inhibition, actives largely listed as inhibitors; hit rate 0.007% among 270,000; AID 1868; further: potency means the concentration at half of the fitted maximal effect; on the % scale 0 is the no-effect control and ±100 the full control effect
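Compounds were pin-transferred into ATP buffer (35 uM final), then GALK plus galactose (5 nM, 100 uM final) was added. After 1 h at room temperature, Kinase-Glo Plus was added and luminescence read after 10 min.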
PKM2 activator = increases activity of human pyruvate kinase M2; AID 1631; purified PKM2, Kinase-Glo ATP luminescence, activation; response scale: 0% is enzyme alone, no compound; P14618; hit rate 0.34% among 260,000; Potency, µM (top dose mostly 57.5 µM), without a hit: at the highest dose activation, actives largely listed as activators; further: potency means the concentration at half of the fitted maximal effect; on the % scale 0 is the no-effect control and ±100 the full control effect; nearly all actives have a fitted effect of over 55% in size
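Purified hPK-M2 (>95% pure) converted ADP (0.1 mM final) to ATP with 0.5 mM PEP in 50 mM imidazole pH7.2, KCl, MgCl2, Tween 20, BSA; 1 h at room temperature. ATP detected by Kinase-Glo luminescence.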
Tb PFK inh-1 = inhibitors of T. brucei phosphofructokinase; Potency, µM (titrated, usually from 57.5 µM), inactives show at the highest dose activity, negative = inhibition, actives largely listed as inhibitors; O15648; hit rate 0.17% among 330,000; T. brucei PFK, ADP-Glo luminescence;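 further: potency means the concentration at half of the fitted maximal effect; 0% = uninhibited 1x PFK enzyme wells and -100% = no-enzyme wells; nearly all actives have a fitted effect of over 60% in size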
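Activity is normalized to no-enzyme wells (full inhibition) and 1.25 nM enzyme wells (no inhibition). Reaction: 0.5 mM F6P, 0.1 mM ATP, 45 min RT, ADP-Glo luminescence; concentration-response curves fitted and classed by quality.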
Luc counter = blocks Kinase-Glo luciferase, a counter-screen artifact | Q27757 | Kinase-Glo luciferase, ATP luminescence, 8 min | Potency, µM (doses to about 38.3 µM), for the others: at the top dose activity change, negative = inhibition, most hits filed as inhibitors | hit rate 0.28% among 200,000; further: potency means the concentration at half of the fitted maximal effect; on the % scale 0 is the no-effect control and ±100 the full control effect; nearly all actives have a fitted effect of over 60% in size
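Compound is pinned into ATP-containing buffer (10 uM ATP, imidazole pH 7.2, 7 mM MgCl2). Kinase-Glo luciferase reagent is then added. Light output is recorded following an 8-min room-temperature incubation.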
CBFb RUNX1 block = inhibitors of human CBF-beta and RUNX1 interaction. Q01196+Q13951. AlphaScreen CBFb-His/RUNX1-biotin binding, biochemical. Potency, µM (titrated, usually from 59.8 µM), without a hit: at the top dose activity, negative = inhibition, usual class: inhibitors. AID 1477. 230,000 tested, under 10 active; further: % of control where 0% means no effect
Target sequence (Q01196 whole entry, looked up): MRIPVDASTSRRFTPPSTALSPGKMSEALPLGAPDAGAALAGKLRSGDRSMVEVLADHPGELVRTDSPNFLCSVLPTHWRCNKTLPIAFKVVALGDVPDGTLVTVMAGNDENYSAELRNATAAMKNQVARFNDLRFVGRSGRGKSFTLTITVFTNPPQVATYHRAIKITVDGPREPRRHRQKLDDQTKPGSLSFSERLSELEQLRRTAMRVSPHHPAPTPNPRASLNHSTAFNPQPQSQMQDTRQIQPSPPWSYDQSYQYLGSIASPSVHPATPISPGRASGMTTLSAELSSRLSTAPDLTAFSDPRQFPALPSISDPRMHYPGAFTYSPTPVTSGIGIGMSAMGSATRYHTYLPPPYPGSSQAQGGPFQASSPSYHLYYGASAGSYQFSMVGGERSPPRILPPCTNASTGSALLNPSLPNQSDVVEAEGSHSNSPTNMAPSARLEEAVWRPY
Target sequence (Q13951 whole entry, looked up): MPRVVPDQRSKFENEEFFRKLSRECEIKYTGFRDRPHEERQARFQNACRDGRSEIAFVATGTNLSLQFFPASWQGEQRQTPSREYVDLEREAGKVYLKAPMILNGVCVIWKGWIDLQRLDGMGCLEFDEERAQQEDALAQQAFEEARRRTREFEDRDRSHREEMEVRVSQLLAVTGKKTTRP
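AlphaScreen binding: CBFb-His and RUNX1-biotin (30 nM each) preincubated 20 min, compound added for 15 min, then nickel and streptavidin beads for 90 min, all at room temperature. Disruption of the interaction by any mechanism counts as activity.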
TbPFK ATP = orthogonal confirmation of T. brucei phosphofructokinase inhibitors | shares compounds with Tb PFK inh-1 | Tb PFK enzyme, ATP depletion, Kinase-Glo Plus luminescence | Potency, µM (highest dose often 57.5 µM), without a hit: top-dose inhibition | hit rate 47% among 1,100 | AID 504636; calls by dose curve; further: potency means the concentration at half of the fitted maximal effect; nearly all actives have a fitted effect of over 60% in size
Tb PFK inh-2 = validation of T. brucei phosphofructokinase inhibitors; AID 504637; Potency, µM (top dose mostly 57.5 µM), for the others: at the highest dose activity change, negative = inhibition, usual class: inhibitors; purified T. brucei PFK, ADP-Glo luminescence, 45 min; shares compounds with Tb PFK inh-1; hit rate 41% among 1,100;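 further: potency means the concentration at half of the fitted maximal effect; plate controls were full PFK enzyme control for no effect and no enzyme control for full effect; nearly all actives have a fitted effect of over 60% in size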
The depositor's hits bear a star; ? = inconclusive; . = not tested or not shown; [ ] = dose if it differs, or a comment. Unless noted, the call rests on the fitted dose curve; in most records, active means well fitted curve in the direction sought with a large enough effect; inconclusive means small, poorly fitted or top-dose-only effect, or another doubt; inactive means no such curve, though single readings can be large; an effect the other way counts as inactive or inconclusive.

SMILES	GALK inh	PKM2 activator	Tb PFK inh-1	Luc counter	CBFb RUNX1 block	TbPFK ATP	Tb PFK inh-2
O=[N+]([O-])c1ccc(N2CCN(c3cccc(Cl)c3)CC2)cn1	-2%	9%	12µM*	.	.	?	5.4µM*
NS(=O)(=O)c1ccc(NC(=O)C2COc3ccccc3O2)cc1 (stereo unspecified)	-4%	0%	21µM*	-3%	3%	6.7µM*	30µM*
N=C(N)SCc1ccc(Cl)c2ccccc12 (tested in a mixture with another compound)	.	.	.	-2%[7.66 µM]	.	.	.
Nc1cccc2ccccc12	.	.	.	.	-9%[21.7 µM]	.	.
Cc1ccc(-c2cn3c(=S)[nH]nc3s2)cc1	-2%	-15%	?	1%	2%	0.67µM*	?
COC1(C)CC(c2ccccc2)c2c(c3ccccc3oc2=O)O1 (stereo unspecified)	.	.	.	.	8%	.	.
Cc1nc([N+](=O)[O-])c(Br)n1Cc1ccc(Cl)c(Cl)c1	-11%	15%	21µM*	-4%	-4%	?	?
N=c1n(CCO)c2ccccc2n1CCOc1ccccc1	0%	-1%	24µM*	-2%	6%	13µM*	21µM*
O=[N+]([O-])c1ccc(NCc2ccccc2)nc1	.	22%	?	1%	-12%	?	?
CCOC(=O)Cn1c(=N)n(CCOc2cccc(C)c2)c2ccccc21	-1%	-2%	13µM*	1%	5%	11µM*	13µM*
O=C(CSc1ccccc1)Nc1ccc(S(=O)(=O)Nc2ncccn2)cc1	5%	-17%	?	2%	19%	?	-13%
O=C(CSc1nc2ccccc2s1)Nc1ccc(Cl)c(C(=O)O)c1	-2%	-3%	?	2%	11%	-25%	19%
CCC1C(=O)OC[C@H]1Cc1cncn1C (stereo partly specified)	.	.	.	-4%	20%	.	.
CC(=O)C(O)C(c1ccccc1)c1c(O)c2ccccc2oc1=O (stereo unspecified)	.	.	.	.	19%	.	.
O=C(Cn1cc(C(=O)c2ccccc2)c2ccccc21)NCc1ccco1	3%	-4%	-17%	.	-22%	.	.
CCOC(=O)C1OC1(C)c1ccccc1 (stereo unspecified)	.	.	.	.	24%[21.7 µM]	.	.
Clc1nc(Cl)nc(Cl)n1	.	.	.	.	-10%[21.7 µM]	.	.
CON(C)C(=O)Nc1ccc(Cl)cc1	1%	?	-11%	-3%	-1%	.	.
CNc1ccc2nc3ccccc3[n+](C)c2c1	6%	.	-24%	.	.	.	.
CC(Cl)(Cl)Cl	.	.	.	.	6%[21.7 µM]	.	.
CS(=O)(=O)N1Cc2ccccc2CC1C(=O)OCC(=O)Nc1ccc2ccccc2c1 (stereo unspecified)	2%	7%	?	6%	-21%	?	-23%
CC[N+](=O)[O-]	.	.	.	.	12%[21.7 µM]	.	.
O=C(Nc1cnn(Cc2ccc(Cl)c(Cl)c2)c1)c1nc2ncccn2n1	-2%	-10%	5.4µM*	-1%	6%	2.7µM*	5.4µM*
O=C(O)[C@H]1[O][Sb][O][C@@H](C(=O)O)C1O (stereo partly specified)	.	.	.	-10%[7.66 µM]	.	.	.
Cc1cc(C)c2c(=O)n(CC(=O)Nc3ccc(Br)c(C)c3)sc2n1	-1%	?	13µM*	.	3%	2.7µM*	3µM*
SMILES	GALK inh	PKM2 activator	Tb PFK inh-1	Luc counter	CBFb RUNX1 block	TbPFK ATP	Tb PFK inh-2
C=C(C)C(=O)OCC1CO1 (stereo unspecified)	.	.	.	.	1%[21.7 µM]	.	.
CCCCCCCCCC[n+]1cccc([C@@H]2CCCN2C)c1	.	.	.	.	1%	.	.
Cc1ccc(C(=O)NCc2ccc(Cl)c(Cl)c2)o1	6%	-2%	11µM*	12%	-2%	6.7µM*	24µM*
O=C(N1CCOCC1)C1(c2ccccc2)CCNCC1	.	.	.	-1%[7.66 µM]	.	.	.
COc1cccc(OP(=O)(Nc2ccccc2)Oc2cccc(OC)c2)c1	-10%	0%	-1%	.	.	.	.
CCOC(=O)c1ccc(NC(=O)c2c(O)[nH]c(=O)[nH]c2=O)cc1	2%	-2%	20%	10%	-11%	.	.
CSc1ccc2c(c1)c(CCN)c(C)n2Cc1ccccc1Cl	.	.	.	0%[7.66 µM]	.	.	.
O=C(Nc1cccc(C(=O)N2CCN(c3cccc(Cl)c3)CC2)c1)c1ccccc1	0%	-5%	?	-1%	?	?	?
C/C(=C\c1ccc(N(C)C)cc1)[N+](=O)[O-]	1%	-8%	?	-6%	-6%	-24%	?
O=c1ccc(=O)[nH][nH]1	.	.	.	.	5%[21.7 µM]	.	.
O=C(O)c1cccc([As]=[As]c2cccc(C(=O)O)c2)c1 (stereo unspecified)	.	.	.	-1%[7.66 µM]	.	.	.
CC1=NOC(=O)/C1=C\c1ccc(-c2cccc(Cl)c2)o1	.	16%	21µM*	-5%	-25%	6µM*	11µM*
Cc1n[nH]c(C)c1CCN	2%	0%	4%	-3%	4%	.	.
O=C(CC1SC(=O)N(c2ccccc2)C1=O)Nc1ccc(Br)cc1 (stereo unspecified)	1%	1%	19µM*	.	-8%	?	?
Oc1cc2c(cc1C(c1ccc(Cl)c(Cl)c1)N1CCCC1)OCO2 (stereo unspecified)	0%	16%	21µM*	2%	-22%	?	?
O=C(Cn1sc2ccccc2c1=O)NC12CC3CC(CC(C3)C1)C2	-1%	-39%	4.3µM*	-1%	-6%	?	9.5µM*
Cc1cc(C(=O)COC(=O)c2cc(Cl)c(O)c(Cl)c2)c(C)n1C	.	.	17µM*	.	.	?	-18%
O=C1CC[C@@]2(O)C3Cc4ccc(O)c5c4C2(CCN3CC2CC2)[C@H]1O5 (stereo partly specified)	.	.	.	-3%	3%	.	.
N[C@H](Cc1ccc2oc3cc(=O)c4ccccc4c-3nc2c1)C(=O)O	.	.	.	-4%[7.66 µM]	.	.	.
C#C[C@@]1(O)CC[C@@H]2[C@@H]3CCC4=CC(=O)CC[C@@]4(C)[C@H]3CC[C@]21C	.	.	.	2%[17.1 µM]	-5%[21.7 µM]	.	.
C=CCn1c(O)c(/C=C2\C=Nc3ccccc32)c(=O)[nH]c1=O	.	?	3%	.	10%	.	.

Source: PubChem BioAssay (National Center for Advancing Translational Sciences (NCATS))
